From PubChem BioAssay (NCATS)
Results filed as inconclusive are left out. A call without a number means that no potency is given here. Active and inactive are the calls of the source. Unless noted, calls come from the whole dose curve; as a rule, active = well fitted curve in the direction sought with a large enough effect; inconclusive = small, poorly fitted or top-dose-only effect, or another doubt; inactive = no such curve, though single readings can be large; an effect the other way counts as inactive or inconclusive.

Columns and labels:
[1] = qHTS for Inhibitors of Plasmodium falciparum (HB3) proliferation (AID 504318); note: nearly all actives have a fitted effect of over 60% in size
Method in brief: (§1)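 Parasite growth measured as SYBR Green DNA fluorescence (ex 485, em 535 nm) after overnight lysis following 72 h culture at 37 °C, 0.3% parasitemia, 2.5% hematocrit. Values normalized against DMSO and 0.29 uM artemisinin controls, with plate-stack correction.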

[2] = molecular target: Atrial natriuretic peptide receptor 1 (Homo sapiens) (UniProt P16066); assay: Natriuretic polypeptide receptor (hNpr1) antagonism - Pilot CMLD screen (AID 1347052; calls by dose curve;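 note: cGMP level read as GloSensor luciferase luminescence after agonist stimulation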)
Sequence of Atrial natriuretic peptide receptor 1 (Homo sapiens) (P16066 whole entry, looked up): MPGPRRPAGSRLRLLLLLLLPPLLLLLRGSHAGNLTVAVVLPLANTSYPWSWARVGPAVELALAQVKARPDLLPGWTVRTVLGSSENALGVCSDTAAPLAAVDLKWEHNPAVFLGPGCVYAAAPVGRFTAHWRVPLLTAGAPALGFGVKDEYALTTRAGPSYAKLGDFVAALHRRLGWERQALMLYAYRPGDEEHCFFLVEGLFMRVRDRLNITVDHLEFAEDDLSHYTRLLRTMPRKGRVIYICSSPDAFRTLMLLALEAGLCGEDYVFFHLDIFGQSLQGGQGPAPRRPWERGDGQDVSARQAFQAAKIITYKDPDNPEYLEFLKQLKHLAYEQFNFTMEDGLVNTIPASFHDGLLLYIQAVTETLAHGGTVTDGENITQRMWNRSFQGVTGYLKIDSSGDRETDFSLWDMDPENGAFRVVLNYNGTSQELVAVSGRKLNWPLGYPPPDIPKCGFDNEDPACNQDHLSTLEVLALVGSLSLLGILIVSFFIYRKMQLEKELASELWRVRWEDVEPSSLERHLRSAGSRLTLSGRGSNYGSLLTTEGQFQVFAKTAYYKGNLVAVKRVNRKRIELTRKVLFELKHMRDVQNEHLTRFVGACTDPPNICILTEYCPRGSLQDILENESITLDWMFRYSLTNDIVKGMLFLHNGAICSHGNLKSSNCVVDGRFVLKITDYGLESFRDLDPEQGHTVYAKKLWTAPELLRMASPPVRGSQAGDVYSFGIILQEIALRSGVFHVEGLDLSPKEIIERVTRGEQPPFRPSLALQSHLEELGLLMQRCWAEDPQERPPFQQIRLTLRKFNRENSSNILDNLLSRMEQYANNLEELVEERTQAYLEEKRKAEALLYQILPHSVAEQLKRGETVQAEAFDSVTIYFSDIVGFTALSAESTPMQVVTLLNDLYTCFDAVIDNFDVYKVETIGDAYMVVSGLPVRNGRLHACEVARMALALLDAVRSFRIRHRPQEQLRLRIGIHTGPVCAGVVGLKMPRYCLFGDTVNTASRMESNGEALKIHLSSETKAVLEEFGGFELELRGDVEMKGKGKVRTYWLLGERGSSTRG

[3] = qHTS for Inhibitors of Plasmodium falciparum (7G8) proliferation (AID 504316); note: nearly all actives have a fitted effect of over 65% in size
Method in brief: as §1

[4] = qHTS for Inhibitors of Plasmodium falciparum (CP250) proliferation (AID 504320)
Method in brief: as §1
Potency is the fitted concentration of half-maximal effect.

SMILES	Potency [1]	Potency [2]	Potency [3]	Potency [4]
C[C@H]1CC[C@H]2C(=O)O[C@H](COc3ccc(C(C)(C)C)cc3)CN2[C@H]1c1ccc(Br)cc1	3290 nM (active)	inactive		
COC(=O)C1=C(C(=O)OC)[C@@H]2N(Cc3ccccc3)c3ccccc3[C@@]23CCC(=O)N(CCc2ccccn2)C3=N1		inactive	1510 nM (active)	inactive
COc1cccc([C@@H]2[C@H](C)C[C@H]3CC(=O)N4[C@H](CC(=O)N32)C[C@@H](C)[C@@H]4c2cccc(OC)c2)c1		inactive	1510 nM (active)	inactive
Brc1ccc2c(c1)c1cc(Br)ccc1n2CC1CO1 (centres undefined)		inactive	1690 nM (active)	inactive
CC(C)=CCN1C(=O)[C@]2(O[C@H](COc3ccccc3)CC3=C2CCC3)c2ccccc21	1690 nM (active)	inactive		
N#Cc1ccc2c(c1)C[C@]1(c3ccsc3)OC3=C(C(=O)OC4(CCCCC4)C3)[C@H]2O1		inactive	inactive	inactive
O=C1c2ccccc2C(=O)N1CCCC[C@]12Cc3ccccc3[C@H](O1)c1c(c3ccccc3oc1=O)O2		inactive	1510 nM (active)	1690 nM (active)
COc1cc2c(cc1OC)[C@@H]1O[C@](c3ccsc3)(C2)Oc2cc(C)n(Cc3ccccc3)c(=O)c21		531 nM (active)	1510 nM (active)	inactive
CC1(C)CC(=O)C2=C(C1)O[C@@]1(CCCCN3C(=O)c4ccccc4C3=O)Cc3cc(C#N)ccc3[C@H]2O1		inactive	1690 nM (active)	inactive
N#Cc1ccc2c(c1)C[C@]1(CCCCN3C(=O)c4ccccc4C3=O)Oc3c(c(=O)oc4ccccc34)[C@H]2O1		inactive	1510 nM (active)	inactive
Cc1cc2c(c(=O)n1-c1ccccc1)[C@H]1O[C@](c3ccsc3)(Cc3ccccc31)O2		inactive	1510 nM (active)	inactive
COC(=O)C1=C(C)N(Cc2ccccc2)C(=NCc2ccc(OC)cc2)NC1c1cccc(F)c1 (centres undefined)	inactive	inactive		
CCc1cc2c(nc1CC)CCN(CCC(C)=NO[C@@H](C)c1cn([C@H](CO)Cc3ccccc3)nn1)C2		inactive	1690 nM (active)	inactive
C=CCN=C1N[C@H](c2ccc(Br)cc2)C(C(=O)OC)=C(C)N1Cc1ccccc1	inactive	inactive		
FC(F)(F)c1cc(NC(=S)Nc2ccc3ccccc3c2)cc(C(F)(F)F)c1	2130 nM (active)	inactive		
C=CC1=C2C=C(C3CC3)N(Cc3ccccc3)C=C2C(=O)C(C)(OC(=O)c2ccco2)C1=O (centres undefined)		inactive	inactive	inactive
COC(=O)c1ccc(CN2C(=O)[C@@]3(CC(C)=CC[C@@H](COc4ccccc4)O3)c3c(Br)cccc32)cc1	1510 nM (active)	inactive		
CCN1C(=NCCc2c[nH]c3ccccc23)NC(c2cccc(F)c2)C(C(=O)OC)=C1C (centres undefined)	inactive	inactive		
Cc1ccccc1Nc1oc(-c2ccccc2)nc1C(C)(C)C	1690 nM (active)	inactive		

SMILES	Potency [1]	Potency [2]	Potency [3]	Potency [4]
COc1ccc(O[C@H]2C=C[C@@H](c3ccccc3)O[C@H]2CON=C(C)CCN2CCCCc3nc(C)c(C)cc32)cc1		inactive	1510 nM (active)	inactive
COC(=O)C1=C(C)N(CC2CC2)C(N(C)Cc2ccc(OC)cc2)=NC1c1ccccc1 (centres undefined)	inactive	inactive		
COC(=O)CC1OC1[C@H](C)[C@@H](OC)C(C)C (some centres undefined)		inactive	1690 nM (active)	inactive
CCCC[C@]12Cc3cc(C#N)ccc3[C@H](O1)c1c(cc(C)n(Cc3ccccc3)c1=O)O2		inactive	1690 nM (active)	inactive
CCCCn1c(C)cc2c(c1=O)[C@H]1O[C@](CCCC)(Cc3cc(C#N)ccc31)O2		inactive	1900 nM (active)	inactive
C[C@H]1CC[C@H]2C(=O)N(Cc3ccc(Cl)cc3)C[C@@H](O)CN2[C@H]1c1ccc(Br)cc1		inactive	1690 nM (active)	inactive
COc1ccc([C@]23Cc4cc(OC)c(OC)cc4[C@H](O2)C2=C(CCCC2=O)O3)cc1		inactive	1510 nM (active)	inactive
N#Cc1ccc2c(c1)C[C@]1(CCCCN3C(=O)c4ccccc4C3=O)Oc3c(c(=O)oc4ccc(F)cc34)[C@@H]2O1		inactive	1510 nM (active)	inactive
COCc1cc2cc3c(cc2c2c(C(=O)OC)c(C(=O)OC)c(C(=O)OC(C)(C)C)n12)OCO3		3350 nM (active)	1510 nM (active)	inactive
CC1(C)CC(=O)C2=C(C1)O[C@@]1(CCCCN3C(=O)c4ccccc4C3=O)Cc3c(ccc4ccccc34)[C@H]2O1		inactive	1510 nM (active)	inactive
C=C[C@@H](C)[C@](C)(O)c1ccccc1		inactive	1510 nM (active)	inactive
O=C1CCCC2=C1[C@H]1O[C@](CCCCN3C(=O)c4ccccc4C3=O)(Cc3c1ccc1ccccc31)O2		inactive	1690 nM (active)	inactive
COC(=O)C1=C(C)N(Cc2ccccc2)C(=NCc2ccc3c(c2)OCO3)NC1CCc1ccccc1 (centres undefined)		inactive	inactive	inactive
COC1=C[C@H](C(=O)N[C@H]2CCCC[C@H]2NC(C)=O)[C@@]2(C)Cc3ccccc3[C@@H]2CC1=O		inactive		inactive
CC(Nc1oc(-c2ccccc2)nc1-c1cccc2ccccc12)c1ccccc1 (centres undefined)	inactive	inactive		inactive
c1ccc(CNc2oc(-c3ccccc3)nc2-c2cccc3ccccc23)cc1	3290 nM (active)	inactive		
O=C1N(Cc2ccccc2C(F)(F)F)c2ccccc2[C@@]12O[C@H](COc1ccccc1)CC1=C2CCC1		inactive		inactive
COC(=O)C1=C[C@H]([C@@H](C)[C@H](OC)c2ccccc2Br)[C@H]2c3ccccc3O[C@@H]12	inactive	inactive		inactive
